Assay results taken from PubChem BioAssay AID504385 (National Center for Advancing Translational Sciences (NCATS), 2011).
Active and inactive are the calls of the source. No rule for the calls is given here.

Each compound was assayed against Lutropin-choriogonadotropic hormone receptor (Homo sapiens) (UniProt P22888) (assay: Counterscreen for antagonists of the thyroid stimulating hormone receptor: ELISA activity in a Luteinizing Hormone Receptor cell line). Details: HEK293 LHR cells, LH-induced cAMP ELISA.
Sequence of Lutropin-choriogonadotropic hormone receptor (Homo sapiens) (P22888 whole entry, looked up): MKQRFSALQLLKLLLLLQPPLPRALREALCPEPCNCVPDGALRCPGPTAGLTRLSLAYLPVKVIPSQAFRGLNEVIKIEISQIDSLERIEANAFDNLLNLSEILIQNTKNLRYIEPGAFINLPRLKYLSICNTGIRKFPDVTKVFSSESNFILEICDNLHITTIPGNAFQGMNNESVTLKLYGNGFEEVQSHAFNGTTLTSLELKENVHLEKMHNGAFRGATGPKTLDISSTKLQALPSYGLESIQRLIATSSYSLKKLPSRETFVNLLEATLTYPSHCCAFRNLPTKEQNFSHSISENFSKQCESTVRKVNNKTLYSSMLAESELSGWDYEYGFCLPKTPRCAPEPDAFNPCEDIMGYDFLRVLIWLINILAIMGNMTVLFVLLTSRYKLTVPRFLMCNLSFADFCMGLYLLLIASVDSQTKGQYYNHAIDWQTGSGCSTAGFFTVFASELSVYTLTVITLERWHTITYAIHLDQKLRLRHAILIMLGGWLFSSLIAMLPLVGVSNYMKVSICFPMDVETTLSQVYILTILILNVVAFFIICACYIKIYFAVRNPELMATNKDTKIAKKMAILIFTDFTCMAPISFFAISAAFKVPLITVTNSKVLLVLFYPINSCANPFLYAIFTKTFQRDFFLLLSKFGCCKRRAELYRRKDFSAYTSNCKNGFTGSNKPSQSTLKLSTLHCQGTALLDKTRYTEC
Description: TSH is an alpha/beta heterodimeric glycoprotein hormone secreted from the anterior pituitary gland which belongs to the glycoprotein hormone family. The actions of TSH are mediated by a seven-transmembrane receptor, which upon TSH binding couples preferentially to the G-alpha (s) protein (Gs), resulting in activation of adenylate cyclase and increase in cyclic adenosine 3', 5' monophosphate (cAMP). The TSH receptor (THSR) is mainly expressed in thyroid follicular cells and regulates their growth and function. This cell based assay was conducted on a TSHR transfected HEK 293 cell line, measuring cAMP stimulation using antibody-based Homogeneous Time Resolved Fluorescence (HTRF). Our goal is to identify small molecules that will inhibit (antagonize) the thyroid-stimulating hormone receptor (TSHR), a member of the 7 transmembrane-spanning receptor (7TMR) family of cell surface receptors. TSHR-mediated hyperthyroidism is important in thyroid pathology. The development of small molecule antagonists of TSHR may lead to therapeutic approaches for TSHR-mediated hyperthyroidism caused by constitutively activating mutations or stimulating auto-antibodies associated with Graves' disease. Graves' disease is the leading cause of hyperthyroidism and is caused by autoantibodies that stimulate TSHR (TsAbs) causing thyroid growth and unregulated overproduction of thyroid hormones and existing treatments have liabilities (agranulocytosis). In addition, TSHRs are known to be expressed in multiple extrathyroidal tissues including bone, brain, kidney, testis, fat and cells of the immune system but the role of the TSHR in these tissues is not clear. Therefore, TSHR antagonists/inverse agonists could be used as probes of extrathyroidal TSHR function. Finally, TSHR inverse agonists, which are a subclass of antagonists that inhibit agonist-independent (or basal or constitutive) TSHR signaling, could be used to inhibit TSH-independent signaling in patients with recurrent or metastatic thyroid cancer who are receiving thyroid hormone to suppress TSH. In order to confirm specificity of the compounds to the TSHR, a confirmatory assay was conducted on a similar family member, the Luteinizing Hormone Receptor, transfected into a HEK 293 cell line, using an orthogonal detection technology to measure cAMP stimulation: an ELISA based cAMP competition assay using cAMP-Screen Direct System (Applied Biosystems, Foster City, CA)/
Transiently transfected HEK-EM 293 cells or cells stably expressing LHR were seeded into 96-well plates at a density of 7 x10^4 cells per well in DMEM containing 10% FBS. Cells were cultured for 24 h before incubation for 20 min in HBSS/10 mM HEPES (pH 7.4). To determine the effect of the compound on LH induced LHR activity, cells were incubated for 20 min with the compound in HBSS/HEPES without IBMX and subsequently for 40 min with bovine LH (Sigma) and the compound in HBSS/HEPES supplemented with 1 mM IBMX at 37 C. The levels of cAMP in cells incubated in HBSS/HEPES without IBMX were subtracted in all experiments. After aspiration of the incubation medium, cells were lysed using lysis buffer of the cAMP-Screen Direct system (Applied Biosystems, Foster City, CA). The cAMP content of the cell lysate was determined using the method described in the manufacturer's protocol. The chemiluminescence signal was measured in a VICTOR3 V 1420 multilabel counter (PerkinElmer, Norwalk, CT). The potency (IC50) of the ligands were obtained from dose-response curves by data analysis with GraphPad Prism 4 for Windows.
In the case of `Cc1cccc(C)c1OCc1cccc(C2Nc3ccccc3C(=O)N2Cc2ccco2)c1` (configuration not stated), the outcome is reported as “inactive”. For `COc1ccc(C2Nc3ccccc3C(=O)N2Cc2cccnc2)cc1COc1c(C)cccc1C` (configuration not stated), the outcome was “inactive”. With `COc1ccc(C2Nc3ccccc3C(=O)N2Cc2ccco2)cc1COc1c(C)cccc1C` (configuration not stated) the IC50 was 480 nM (active). With `CCc1cccc(CC)c1OCc1cc(C2Nc3ccccc3C(=O)N2Cc2ccco2)ccc1OC` (configuration not stated) the outcome was “inactive”. In the case of `COc1ccc(C2Nc3ccccc3C(=O)N2Cc2ccc(C)o2)cc1COc1c(C)cccc1C` (configuration not stated), the outcome is reported as “inactive”. `COc1ccc(C2Nc3ccccc3C(=O)N2Cc2ccco2)cc1CSc1c(C)cccc1C` (configuration not stated) was tested, and the outcome was “inactive”. In the case of `COc1ccc(C2Nc3ccccc3C(=O)N2Cc2ccco2)cc1COc1c(C)cc(NC(C)=O)cc1C` (configuration not stated), the outcome is reported as “inactive”.
